The values below come from PubChem BioAssay (NCATS).

Results filed as inconclusive are left out. A number with no mark means an inactive call. The source made the active and inactive calls. The call rests on the fitted dose curve; in most records, active means well fitted curve in the direction sought with a large enough effect; inconclusive means small, poorly fitted or top-dose-only effect, or another doubt; inactive means no such curve, though single readings can be large; an effect the other way counts as inactive or inconclusive. Where a SMILES comes first, the peptide text is derived from it. The star is where a group is joined. βNA = c1ccc2cc(N*)ccc2c1; Cbz = O=C(OCc1ccccc1)*

Experiment [1] is described as follows: P-glycoprotein substrates identified in KB-3-1 adenocarcinoma cell line, qHTS therapeutic library screen (AID 1346986). Further: nearly all actives have a fitted effect of over 60% in size. The method in brief: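 Using luminescence to quantify ATP, parental and P-gp-overexpressing KB cells were compared after 72 h compound titration. KB-8-5-11 was also run with the P-gp inhibitor tariquidar.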
Experiment [2] is described as follows: P-glycoprotein substrates identified in KB-8-5-11 adenocarcinoma cell line, qHTS therapeutic library screen (AID 1346987). Further: nearly all actives have a fitted effect of over 65% in size. On activity change, negative = cytotoxicity: series mostly up to about 44 µM; on the % scale 0 is the no-effect control and ±100 the full control effect. In outline:
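Human cervical adenocarcinoma KB-8-5-11 cells, selected in colchicine to over-express P-gp and assayed without it, were exposed for 72 h to titrated compounds. An ATP-based luminescent viability signal gave AC50.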

Experiment [3] deals with Zika virus NS2B-NS3 protease (linked construct). The experiment can be described thus: Confirmatory screen NINDS AMC qHTS for Zika virus inhibitors (AID 1347152). Further: potency means the concentration at half of the fitted maximal effect; nearly all actives have a fitted effect of over 70% in size. The method in brief:
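IC50s from 4-parameter Hill fits of percent inhibition, based on AMC fluorescence gain (340/450 nm) over 15 min with 10 microM Bz-Nle-KRR-AMC. Enzyme: 1 nM linked NS2B-NS3 in Tris-HCl pH 8.0; 15-min compound preincubation.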

For experiment [4], the system named is Zika virus NS2B-NS3 protease (unlinked complex). The experiment can be described thus: Confirmatory screen GU AMC qHTS for Zika virus inhibitors (AID 1347153). Further: potency means the concentration at half of the fitted maximal effect; nearly all actives have a fitted effect of over 70% in size. In outline:
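Unlinked enzyme 25 nM, Tris pH 8.0/0.01% Tween 20; cpd 15 min RT, dark; + AMC substrate 10 µM (Km 18.3 µM); 340/450 nm read at t0 and 15 min; % inhibition → 4-param fit.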

Experiment [5] is described as follows: Confirmatory screen GU Rhodamine qHTS for Zika virus inhibitors qHTS (AID 1347157). Further: potency means the concentration at half of the fitted maximal effect; nearly all actives have a fitted effect of over 70% in size. The method in brief:
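Percent inhibition derives from the 15-min fluorescence change (ex 480, em 540 nm), normalized to no-enzyme and no-inhibitor wells. Reactions contained 25 nM NS2B-NS3 complex and 1.5 microM substrate in 10 mM Tris-HCl pH 8.0.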

For experiment [6], the system named is Zika virus NS2B-NS3 protease (unlinked complex). The experiment can be described thus: Primary screen GU Rhodamine qHTS for Zika virus inhibitors: Unlinked NS2B-NS3 protease assay (AID 1347159). Further: nearly all actives have a fitted effect of over 60% in size. Further: potency means the concentration at half of the fitted maximal effect. The method in brief: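 Unlinked NS2B/NS3, 25 nM; Rhod110 peptide, 1.5 microM; compounds, up to 114 microM. Reaction run 15 min at RT in 10 mM Tris-HCl pH 8.0, 0.01% Tween 20; kinetic fluorescence change fitted with a 4-parameter Hill model.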

Experiment [7] relates to Zika virus NS2B-NS3 protease (linked construct). As to the kind of experiment: Primary screen NINDS Rhodamine qHTS for Zika virus inhibitors (AID 1347160). Further: nearly all actives have a fitted effect of over 55% in size. Further: potency means the concentration at half of the fitted maximal effect. In outline: (§1)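 Single-chain NS2B-NS3 protease, 25 nM, pH 8.0; compounds preincubated 15 min. Activity: Rhodamine110 release from 1.5 microM substrate over 15 min, room temperature, data fitted to 4-parameter Hill.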
Experiment [8] in a line: Confirmatory screen NINDS Rhodamine qHTS for Zika virus inhibitors (AID 1347161). Further: potency means the concentration at half of the fitted maximal effect; nearly all actives have a fitted effect of over 60% in size. The method in brief:
as §1

For experiment [9], the system named is Zika virus NS2B-NS3 protease (linked). As to the kind of experiment: 384 well plate NINDS AMC confirmatory qHTS for Zika virus inhibitors (AID 1347163).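 Further: linked protease at 5 30 or 60 nM final depending on run; fluorescence of AMC released from Ac-VKTGKR-AMC peptide cleaved by the protease; top concentration of the series differs between compounds; 0% = no-inhibitor control and -100% = no-enzyme control; nearly all actives have a fitted effect of over 50% in size.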 The method in brief: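 Enzyme (5, 30 or 60 nM final) first met test compounds for ~15 min. The AMC-tagged peptide Ac-VKTGKR-AMC followed at 30 microM. Fluorescence was then recorded at 25 min and scaled against no-enzyme and no-inhibitor wells.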

Experiment [10] can be described thus: Vero cells viability qHTS for Zika virus inhibitors (AID 1347167). Further: on the % scale 0 is the no-effect control and ±100 the full control effect. In outline: (§2)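 To flag cytotoxic protease inhibitors, viability is measured by ATP-dependent luminescence (CellTiter Glo) after cells attached overnight receive compound for 24 to 48 hours in DMEM with 4% FBS.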
Experiment [11] in a line: HepG2 cells viability qHTS for Zika virus inhibitors (AID 1347168). Further: on the % scale 0 is the no-effect control and ±100 the full control effect. In outline: as §2

Turning to `C=Cc1cc2oc(-c3ccc(O)c(F)c3)nc2cc1O`, the Potency result in experiment [1] and in experiment [2] was “inactive” throughout.
On to `C=C1C(O)CC2C(C(=O)O)=COC(O[C@@H]3O[C@H](COC(=O)c4ccc(O)cc4)[C@@H](O)[C@H](O)[C@H]3O)C12` (stereo partly specified), for which the Potency entry in [1] and in [2] was “inactive” in each case.
`O=C(N[C@H](Cc1ccccc1)C(=O)O)c1sc2cc(F)ccc2c1Cl`: in experiment [1], the Potency entry is “inactive”.
`COc1cc(/C=C/C(=O)O[C@@H]2C[C@](O)(C(=O)O)C[C@@H](O)[C@H]2O)ccc1O`: the Potency result in experiment [1] and in experiment [2] was “inactive” throughout.
In the case of `COC(=O)C1(C)CCCC2(C)c3ccc(C(C)C)cc3C(O)C(O)C12` (stereo unspecified), the Potency result in experiment [1] and in [2] was “inactive” in each case.
Take `COC(=O)C1=COC(OC2OC(CO)C(O)C(O)C2O)C2C(COC(=O)/C=C/c3ccc(O)c(O)c3)C(O)C(O)C12` (stereo unspecified): the Potency entry in [1] and in [2] was “inactive” in each case.
Regarding `O=C1C(Cl)=C(N2CCOCC2)C(=O)N1c1ccc(Cl)c(Cl)c1`, the Potency result in [1] and in experiment [2] was “inactive” in each case.
As for `O=C(/C=C/c1ccc(O)cc1)OC[C@@]1(O)C=C[C@@H]2C(C(=O)O)=CO[C@@H](O[C@@H]3O[C@H](CO)[C@@H](O)[C@H](O)[C@H]3O)[C@@H]21`, the Potency result in [1] and in experiment [2] was “inactive” throughout.
With `CC1CC=C2C1CC1(O)C(=O)CC2(C)C1(C)CO` (stereo unspecified), the Potency result in experiment [1] and in experiment [2] was “inactive” throughout.
Turning to `CC1CCC2C(C)(C)[C@H](O)CC[C@]2(C)C12Cc1c(O)cc3c(c1O2)CN(C(CCC(=O)O)C(=O)O)C3=O` (stereo partly specified), the Potency entry in experiment [1] and in experiment [2] was “inactive” each time.
Turning to `C=C(CC/C=C(\C)C(=O)O)C1(O)CC=C(C)CC1` (stereo unspecified), the Potency entry in experiment [1] and in experiment [2] was “inactive” each time.
Take `CCC(C)/C=C(C)/C=C/C1=CC2=C(Cl)C(=O)C(C)(OC(C)=O)C(=O)C2=CN1C(CCC(=O)O)C(=O)O` (stereo unspecified): the Potency result in experiment [1] and in [2] was “inactive” in each case.
For the compound `O=C1OC(c2ccc(O)cc2)C(O)=C1Cc1ccccc1` (stereo unspecified), the Potency entry in [1] and in experiment [2] was “inactive” in each case.
Consider `O=C(Nc1ccccc1)Nc1ccc(-c2ccc(C(=O)C3CCCC3C(=O)O)cc2)cc1` (stereo unspecified), for which the Potency result in [1], in experiment [2] and in experiment [9] was “inactive” each time. In addition, the Potency in experiment [3] is 27.8 µM (active); in experiment [4], 35 µM (active); in experiment [5], 4.94 µM (active); in experiment [6], 5.01 µM (active); in experiment [7] it was 3.55 µM (active); in [8] it was 3.93 µM (active). Further, the outcome in [10] and in experiment [11] was inactive.
As for `COc1c2cc(c(O[C@@H]3O[C@H](CO)[C@@H](O)[C@H](O)[C@H]3O)c1OC)CCCCC(O)CCc1ccc(O)c-2c1` (stereo partly specified), the Potency entry in experiment [1] and in [2] was “inactive” in each case.
For the compound `Nc1nc2c(nc(Sc3ccc(Cl)cc3)n2[C@@H]2O[C@@H]3COP(=O)(O)O[C@H]3[C@H]2O)c(=O)[nH]1`, the Potency result in experiment [1] and in experiment [2] was “inactive” in each case.
For `C[C@]1(C2CCCC2)Cc2cc(OCC(=O)O)c(Cl)c(Cl)c2C1=O`, the Potency entry in experiment [1] and in experiment [2] was “inactive” in each case.
Turning to `C[C@@H]1C[C@@H](O)[C@@]23CO[C@]2(CO)C[C@@H](O)CC3[C@@]12CC(c1ccoc1)OC2=O` (stereo partly specified), the Potency result in experiment [1] and in experiment [2] was “inactive” in each case.
With `CC(C)CC(NC(=O)OCc1ccccc1)C(=O)NC(CC(C)C)C(=O)NC(CCC(=O)O)C(=O)Nc1ccc2ccccc2c1` (stereo not drawn) (Cbz-Leu-Leu-Glu-βNA; configuration not given here), the Potency entry in experiment [1] and in experiment [2] was “inactive” throughout. For the same compound, the Potency in experiment [6] and in experiment [7] was 11.2 µM (active) each time.
Consider `OCC(O)C(c1c[nH]c2ccccc12)c1c[nH]c2ccccc12` (stereo unspecified), for which the Potency entry in [1] and in experiment [2] was “inactive” throughout. The Potency in experiment [6] was 50.1 µM (active).
On to `C/C=C(\C)C(=O)OC[C@H]1O[C@H](O[C@H]2O[C@H](CO)[C@@H](O)[C@H](O)[C@H]2O[C@@H]2O[C@H](CO)[C@@H](O)[C@H](O)[C@H]2O)[C@H](O[C@@H]2O[C@H](CO)[C@@H](O)[C@H](O)[C@H]2O)[C@@H](O)[C@@H]1O`, for which the Potency entry in experiment [1], in experiment [2], in experiment [6] and in experiment [7] was “inactive” each time.
As for `C[C@@H]1O[C@@H](O[C@H]2[C@H](O[C@H]3[C@H](O[C@H]4CC[C@@]5(C)C(CC[C@]6(C)C5CC=C5[C@@H]7CC(C)(C)C[C@@H](O)[C@]7(C)CC[C@]56C)[C@@]4(C)CO)O[C@H](C(=O)O)[C@@H](O)[C@@H]3O)O[C@H](CO)[C@H](O)[C@@H]2O)[C@H](O)[C@H](O)[C@H]1O` (stereo partly specified), the outcome in experiment [1] and in experiment [2] was “inactive [at 9.29 µM]” throughout. In addition, the Potency entry in experiment [6] is “inactive”.
On to `NC(Cc1c[nH]c2ccc(O)cc12)C(=O)O` (stereo unspecified), for which the Potency result in experiment [1], in [2], in experiment [6] and in [7] was “inactive” each time.
As to `COCc1c(O)c(C(=O)O)c(C)c2c1OC(=O)c1c(C)cc(O)c(CO)c1O2`, the Potency result in experiment [1] and in experiment [2] was “inactive” throughout. For the same compound, the Potency in [6] is 28.2 µM (active).
Regarding `CC(C)CC(=O)O[C@@H]1O[C@H](CO)[C@@H](O[C@H]2O[C@H](C)[C@@H](N[C@H]3C=C(CO)[C@@H](O[C@H]4O[C@H](CO)[C@@H](O[C@H]5O[C@H](CO)[C@@H](O[C@H]6O[C@H](CO)[C@@H](O)[C@H](O)[C@H]6O)[C@H](O)[C@H]5O)[C@H](O)[C@H]4O)[C@H](O)[C@H]3O)[C@H](O)[C@H]2O)[C@H](O)[C@H]1O`, the outcome in [1] was “inactive [at 9.29 µM]”. In [2], the activity change, negative = cytotoxicity is 8.1% [at 9.29 µM]. In addition, the Potency entry in experiment [6] is “inactive”.
For `N#Cc1ccc(C2CCCc3cncn32)cc1` (stereo unspecified), the Potency result in [1], in experiment [2], in experiment [6] and in [7] was “inactive” each time.
Consider `C[C@H]1CC[C@@]2(OC1)O[C@H]1CC3C4CC[C@H]5C[C@@H](O[C@@H]6O[C@H](CO)[C@H](O[C@@H]7O[C@H](CO)[C@@H](O)[C@H](O[C@@H]8OC[C@@H](O)[C@H](O)[C@H]8O)[C@H]7O[C@@H]7O[C@H](CO)[C@@H](O)[C@H](O)[C@H]7O)[C@H](O)[C@H]6O)[C@H](O)C[C@]5(C)C4=CC(=O)[C@]3(C)[C@H]1[C@@H]2C` (stereo partly specified), for which, in experiment [1], the outcome was “inactive [at 9.29 µM]”. Besides, in [2], the activity change, negative = cytotoxicity was 4.95% [at 9.29 µM]. The Potency entry in [6] and in experiment [7] was “inactive” throughout.
